C-LANA FP: inhibitors of KSHV LANA C-terminal domain DNA binding; AID 504423; inhibition, % at 9 µM; MBP-C-LANA/FAM-LBS DNA binding, fluorescence polarization; actives 0.078% (n = 340,000);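 active means highest replicate inhibition at or above 60% at 9 µM, even if other replicates fall short; inactive means all replicates below 60% inhibition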;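 further: 0% = neutral control wells and 100% = 4 µM acridine orange control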
Keap1 Nrf2 FP: inhibitors of human Keap1-Nrf2 protein-protein interaction; actives 0.15% (n = 340,000); Q14145; AID 504523; inhibition, % at 9.4 µM; Keap1 Kelch-Nrf2 peptide fluorescence polarization, 1536-well; in the data active means inhibition above about 12%;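 further: human Keap1 Kelch domain with fluorescein labeled Nrf2 9mer peptide probe; 0% = neutral control wells and 100% = peptide positive control; higher means more block of Keap1 binding to Nrf2 peptide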
Target sequence (Q14145 whole entry, looked up, the tested form may be a part): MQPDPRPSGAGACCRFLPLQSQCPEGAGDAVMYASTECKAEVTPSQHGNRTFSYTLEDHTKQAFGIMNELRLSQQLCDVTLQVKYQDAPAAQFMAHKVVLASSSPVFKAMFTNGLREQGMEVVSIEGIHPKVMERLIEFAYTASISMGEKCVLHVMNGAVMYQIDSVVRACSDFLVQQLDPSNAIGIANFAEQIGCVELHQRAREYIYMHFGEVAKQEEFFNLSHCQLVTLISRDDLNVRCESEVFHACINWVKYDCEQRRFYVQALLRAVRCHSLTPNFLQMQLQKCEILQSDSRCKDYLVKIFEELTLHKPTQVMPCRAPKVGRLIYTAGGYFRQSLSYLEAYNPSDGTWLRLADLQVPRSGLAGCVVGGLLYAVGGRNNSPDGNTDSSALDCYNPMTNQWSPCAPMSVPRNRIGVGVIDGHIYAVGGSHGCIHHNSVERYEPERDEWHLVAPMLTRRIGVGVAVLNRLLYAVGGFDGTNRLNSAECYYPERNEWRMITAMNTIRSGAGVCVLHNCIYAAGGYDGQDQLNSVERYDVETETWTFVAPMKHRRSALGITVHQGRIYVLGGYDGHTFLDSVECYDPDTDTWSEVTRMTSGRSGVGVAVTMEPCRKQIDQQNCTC
LANA-H2B inh: blocks KSHV LANA binding to histone H2A/H2B; Q9QR71; cell-free LANA-H2A/H2B peptide, fluorescence polarization; inhibition, % (concentration not given with the values); actives 0.6% (n = 320,000); in the data active means inhibition mostly above about 10%, no sharp cut-off; inactive means mostly below about 6.7%
RTF Ca sens act: cardiac RTF calcium sensitization; P19429+P45379; IANBD-labeled TnC RTF fluorescence at EC20 calcium; 0% EC20 calcium, 100% full calcium; activation, % at 7.2 µM; actives 0.24% (n = 340,000); AID 493008;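 active means activation above the mean over all tested compounds plus 3 SD, cut at about 30% in these data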;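 further: rise in fluorescence read as greater calcium sensitivity of cardiac thin filaments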
Cardiac RTF inh: cardiac RTF calcium desensitization | AID 493244 | actives 0.12% (n = 340,000) | IANBD-labeled cardiac RTF, Ca2+ fluorescence | inhibition, % at 7.15 µM;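 active means inhibition above the mean inhibition of all tested compounds plus 3 SD, cut at about 17% in these data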;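 further: assay run at fixed EC70 calcium of 1.6 mM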
RTF inh confirm: confirmation of inhibitors of cardiac thin filament calcium sensitivity; reconstituted cardiac thin filaments, calcium sensitivity fluorescence; inhibition, % at 7.15 µM; shares compounds with Cardiac RTF inh; AID 504635; actives 8% (n = 360); in the data active means inhibition above about 18%
Numbers without * were called inactive; / = no result shown. Most compounds without a hit are left out; they make up all but 0.99% or so of the library.

SMILES	C-LANA FP	Keap1 Nrf2 FP	LANA-H2B inh	RTF Ca sens act	Cardiac RTF inh	RTF inh confirm
O=C(Nc1ccc(N2CCOCC2)c(Cl)c1)c1ccccc1Cl	0	-3	1	0	50*	-5
O=C1N[C@@H](Cc2cnc[nH]2)C(=O)N2CCC[C@@H]12	1	-2	-4	3	17*	-2
CC(COc1ccc(/C=C/c2ccccc2)cc1)[N+](C)(C)C (stereo unspecified)	-3	-4	/	5	21*	-7
CCCCn1c(SC(C)C(=O)NCC2CCCO2)nc2cc(C(=O)OC)ccc2c1=O (stereo unspecified)	-11	2	1	-4	19*	-4
CCOc1ccccc1CN1CCNC(=O)C1CC(=O)N(C)CCc1ccccn1 (stereo unspecified)	0	-3	1	0	1	/
O=S(=O)(Cc1ccccc1)Nc1ccc(S(=O)(=O)N2CCCC2)cc1	1	-5	2	4	-12	/
C#CCOCCOCCOCCNc1nc(N2CCN(C(=O)[C@H](CCCCN)n3cc(CN)nn3)CC2)nc(N2CCN(C(=O)[C@H](CCC(=O)O)n3cc([C@@H](N)[C@H](C)CC)nn3)CC2)n1	0	-3	/	-2	-1	/
COc1ccc(S(=O)(=O)n2ccc(-c3ccc(OCCN(C)c4ccccn4)cc3)n2)cc1	-1	-2	2	-2	17*	-2
CCn1ncc(/C=C2/SC(=S)NC2=O)c1C	-1	-1	1	0	19*	-5
CN(C)CC[C@@H](c1ccc(Cl)cc1)c1ccccn1	-2	0	-1	2	17*	0
C/C(=N\NC(=S)NCc1ccccc1)c1ccc(C)o1	0	1	-3	-4	21*	-2
COc1cccc(C(=O)Nc2cccc(C(=O)N3CCOCC3)c2)c1	0	-1	3	-7	21*	-2
CN(CC(=O)NCc1ccc(Cl)cc1)S(=O)(=O)c1cccc2nsnc12	0	-1	1	5	-16	/
Cc1cc(=O)[nH]c(-n2[nH]c3c(c2=O)CCCC3)n1	5	0	-3	10	-22	/
CC(=O)N1CCN(C(=O)CCNS(=O)(=O)c2ccc(Br)cc2)CC1	0	-1	-7	1	-5	/
O=c1[nH]c(/C=C/c2ccccc2F)nc2ccccc12	-1	3	1	-4	-2	/
COc1ccccc1C(=O)NC(=O)COC(=O)CCOc1ccc(C)cc1	0	0	-2	-2	-19	/
CN1C(=O)N(CC(=O)Nc2sccc2C(N)=O)C(=O)C12CCCCC2	0	1	3	0	17*	-4
COc1ccc(NC(=O)CSc2nnc(C)c(=O)n2N)cc1	-1	0	2	-5	0	/
CC(C)CSC1=NSC2=NC(=O)/C(=C\c3ccccc3)C(=N)N12	13	-8	/	-2	-5	/
O=C(COC(=O)/C=C/c1cccc(C(F)(F)F)c1)Nc1cccc2ccccc12	2	-1	1	1	-5	/
COc1ccc(C=CC(C)=NNC(=O)c2ccncc2)cc1	0	-6	/	-1	1	/
COc1cccc2c1NC(C(=O)O)C1CC=CC21 (stereo unspecified)	58	1	7	-36	19*	15
Cc1cc(Nc2ccc3c(c2)OCCO3)n2nc(C)nc2n1	0	-6	7	-3	-6	/
CC(C)(C)NC(=O)C1N(c2cccnc2)C(=O)C2C(C(=O)Nc3ccccc3F)C3(C)C=CC21O3 (stereo unspecified)	0	-5	0	6	2	/
CC(Sc1ncc(C(F)(F)F)cc1Cl)C(=O)NC(N)=O (stereo unspecified)	0	-1	6	2	7	/
CN(C)S(=O)(=O)N1C(=O)c2ccccc2C1=O	0	3	-5	-2	-10	/
CN(CC(=O)Nc1cccc(F)c1)C(=O)CN1c2cccc3cccc(c23)S1(=O)=O	0	-2	1	-4	-2	/
C=C[C@@]1(C)CC(=O)[C@]2(O)[C@@]3(C)[C@@H](O)CCC(C)(C)[C@@H]3[C@H](O)[C@H](OC(C)=O)[C@@]2(C)O1	-3	-2	0	6	19*	-5
